From ChEMBL document CHEMBL1961873, “Compounds: GSK PKIS; Assays: Nanosyn kinase panel” (2012)

What was measured:
[1] = target: RAF proto-oncogene serine/threonine-protein kinase (Homo sapiens) (UniProt P04049); conditions: at 1 µM;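 note: values are the mean percent inhibition of CRAF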
[2] = target: T1, Interleukin-1 receptor-associated kinase 4 (Homo sapiens) (UniProt Q9NWZ3); conditions: at 0.1 µM
T1 sequence (whole entry): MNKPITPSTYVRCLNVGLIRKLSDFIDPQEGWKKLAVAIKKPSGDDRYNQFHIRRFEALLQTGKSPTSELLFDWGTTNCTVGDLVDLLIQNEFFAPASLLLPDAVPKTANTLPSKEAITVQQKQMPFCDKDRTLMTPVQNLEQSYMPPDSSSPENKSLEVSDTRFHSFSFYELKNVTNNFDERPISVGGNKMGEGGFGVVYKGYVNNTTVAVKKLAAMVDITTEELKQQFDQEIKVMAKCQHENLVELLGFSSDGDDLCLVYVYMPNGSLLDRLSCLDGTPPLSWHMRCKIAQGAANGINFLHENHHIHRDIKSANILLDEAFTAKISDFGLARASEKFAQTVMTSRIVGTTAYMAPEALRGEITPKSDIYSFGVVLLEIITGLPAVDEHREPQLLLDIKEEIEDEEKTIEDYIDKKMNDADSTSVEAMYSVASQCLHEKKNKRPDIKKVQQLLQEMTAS

[3] = target: T1, Interleukin-1 receptor-associated kinase 4 (Homo sapiens); conditions: at 1 µM
[4] = target: Leucine-rich repeat serine/threonine-protein kinase 2 (Homo sapiens) (UniProt Q5S007); conditions: at 0.1 µM
[5] = target: Leucine-rich repeat serine/threonine-protein kinase 2 (Homo sapiens) (UniProt Q5S007); conditions: at 1 µM
[6] = test system: Leucine-rich repeat serine/threonine-protein kinase 2 (Homo sapiens), Q5S007 [G2019S]; conditions: at 0.1 µM
[7] = test system: Leucine-rich repeat serine/threonine-protein kinase 2 (Homo sapiens), Q5S007 [G2019S]; conditions: at 1 µM

Chain of RAF proto-oncogene serine/threonine-protein kinase (Homo sapiens) (P04049 whole entry): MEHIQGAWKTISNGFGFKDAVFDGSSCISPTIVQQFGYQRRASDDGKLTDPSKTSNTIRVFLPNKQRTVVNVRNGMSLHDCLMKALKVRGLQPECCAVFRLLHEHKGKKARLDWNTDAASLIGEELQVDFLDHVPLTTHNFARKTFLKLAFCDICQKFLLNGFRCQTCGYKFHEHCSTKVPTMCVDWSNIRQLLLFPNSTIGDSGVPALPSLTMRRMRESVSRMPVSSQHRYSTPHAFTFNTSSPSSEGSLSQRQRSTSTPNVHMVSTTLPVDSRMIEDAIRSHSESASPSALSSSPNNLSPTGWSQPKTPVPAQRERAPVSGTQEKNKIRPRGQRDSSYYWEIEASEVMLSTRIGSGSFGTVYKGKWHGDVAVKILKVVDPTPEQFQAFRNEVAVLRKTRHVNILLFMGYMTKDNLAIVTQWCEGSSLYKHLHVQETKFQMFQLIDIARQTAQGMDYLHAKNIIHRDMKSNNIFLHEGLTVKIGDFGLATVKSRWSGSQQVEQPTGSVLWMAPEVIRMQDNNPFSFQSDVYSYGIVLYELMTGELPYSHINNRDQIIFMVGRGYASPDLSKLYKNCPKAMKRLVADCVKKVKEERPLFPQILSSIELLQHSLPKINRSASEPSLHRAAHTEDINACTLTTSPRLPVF
Chain of Leucine-rich repeat serine/threonine-protein kinase 2 (Homo sapiens) (Q5S007 whole entry): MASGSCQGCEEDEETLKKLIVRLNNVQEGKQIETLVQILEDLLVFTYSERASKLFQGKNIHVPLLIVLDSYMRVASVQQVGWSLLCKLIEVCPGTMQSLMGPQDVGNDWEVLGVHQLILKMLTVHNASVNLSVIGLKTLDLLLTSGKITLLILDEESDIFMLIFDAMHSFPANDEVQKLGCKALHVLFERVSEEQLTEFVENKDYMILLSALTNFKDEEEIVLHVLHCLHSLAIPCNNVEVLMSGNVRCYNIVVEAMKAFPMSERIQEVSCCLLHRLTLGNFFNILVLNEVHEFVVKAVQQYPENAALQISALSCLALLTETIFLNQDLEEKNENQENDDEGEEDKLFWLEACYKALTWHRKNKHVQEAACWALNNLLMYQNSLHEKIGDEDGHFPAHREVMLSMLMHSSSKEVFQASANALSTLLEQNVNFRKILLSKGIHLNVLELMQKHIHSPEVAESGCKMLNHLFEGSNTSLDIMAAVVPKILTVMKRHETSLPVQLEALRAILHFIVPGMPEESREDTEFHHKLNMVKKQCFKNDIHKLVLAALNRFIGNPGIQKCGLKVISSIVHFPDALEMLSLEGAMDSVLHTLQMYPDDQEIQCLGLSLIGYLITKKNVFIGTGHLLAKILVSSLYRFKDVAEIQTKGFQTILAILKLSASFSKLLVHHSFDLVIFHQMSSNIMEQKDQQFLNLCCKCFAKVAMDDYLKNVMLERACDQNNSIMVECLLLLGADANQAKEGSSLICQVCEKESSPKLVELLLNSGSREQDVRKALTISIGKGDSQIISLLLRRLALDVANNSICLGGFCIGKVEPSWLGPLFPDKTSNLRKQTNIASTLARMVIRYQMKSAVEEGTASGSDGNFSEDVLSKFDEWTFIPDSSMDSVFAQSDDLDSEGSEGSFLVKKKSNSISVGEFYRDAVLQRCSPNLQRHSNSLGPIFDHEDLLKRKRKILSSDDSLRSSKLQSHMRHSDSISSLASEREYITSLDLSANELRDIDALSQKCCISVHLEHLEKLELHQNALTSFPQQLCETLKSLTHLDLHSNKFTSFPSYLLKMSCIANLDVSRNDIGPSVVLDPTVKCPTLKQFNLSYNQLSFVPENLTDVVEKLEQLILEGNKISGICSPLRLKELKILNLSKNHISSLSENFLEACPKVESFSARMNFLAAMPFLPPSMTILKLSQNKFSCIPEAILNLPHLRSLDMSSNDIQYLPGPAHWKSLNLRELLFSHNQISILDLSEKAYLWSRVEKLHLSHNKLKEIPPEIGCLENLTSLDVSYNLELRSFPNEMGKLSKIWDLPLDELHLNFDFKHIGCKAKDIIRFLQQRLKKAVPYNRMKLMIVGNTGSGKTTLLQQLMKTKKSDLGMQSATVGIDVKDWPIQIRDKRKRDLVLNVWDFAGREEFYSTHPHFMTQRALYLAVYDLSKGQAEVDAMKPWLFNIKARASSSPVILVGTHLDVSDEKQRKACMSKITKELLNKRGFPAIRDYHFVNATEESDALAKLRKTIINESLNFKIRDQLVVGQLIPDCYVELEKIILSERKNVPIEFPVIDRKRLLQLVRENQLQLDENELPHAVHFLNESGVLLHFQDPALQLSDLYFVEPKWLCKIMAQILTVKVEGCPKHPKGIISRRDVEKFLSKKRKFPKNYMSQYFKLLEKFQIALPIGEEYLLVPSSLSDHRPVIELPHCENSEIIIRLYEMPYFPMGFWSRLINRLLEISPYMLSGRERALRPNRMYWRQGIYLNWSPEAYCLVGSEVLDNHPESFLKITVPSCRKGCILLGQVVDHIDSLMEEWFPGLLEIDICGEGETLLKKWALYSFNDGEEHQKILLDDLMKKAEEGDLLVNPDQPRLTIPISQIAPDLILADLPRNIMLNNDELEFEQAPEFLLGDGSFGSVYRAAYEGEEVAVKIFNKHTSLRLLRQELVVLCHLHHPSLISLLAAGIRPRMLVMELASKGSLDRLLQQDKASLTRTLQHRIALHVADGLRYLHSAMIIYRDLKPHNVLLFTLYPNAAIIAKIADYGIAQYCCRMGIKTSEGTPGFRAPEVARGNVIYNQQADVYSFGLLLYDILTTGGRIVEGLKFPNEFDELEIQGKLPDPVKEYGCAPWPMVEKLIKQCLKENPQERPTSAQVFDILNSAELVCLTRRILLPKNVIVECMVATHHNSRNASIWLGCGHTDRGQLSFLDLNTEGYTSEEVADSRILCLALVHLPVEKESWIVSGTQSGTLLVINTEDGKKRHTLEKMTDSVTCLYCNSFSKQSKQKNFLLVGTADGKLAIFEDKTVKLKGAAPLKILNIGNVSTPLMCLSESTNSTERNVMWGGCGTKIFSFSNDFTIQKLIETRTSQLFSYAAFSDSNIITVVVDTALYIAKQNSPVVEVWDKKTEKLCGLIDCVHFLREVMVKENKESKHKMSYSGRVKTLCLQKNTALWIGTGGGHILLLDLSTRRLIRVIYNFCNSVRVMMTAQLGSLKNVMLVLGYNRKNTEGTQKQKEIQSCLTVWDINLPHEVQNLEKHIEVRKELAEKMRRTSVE
Chain of Leucine-rich repeat serine/threonine-protein kinase 2 (Homo sapiens), Q5S007 [G2019S] (Q5S007 whole entry G2019S): as the sequence (Q5S007 whole entry) above, with G2019S counted along it

Compound	inhibition [1] [%]	inhibition [2] [%]	inhibition [3] [%]	inhibition [4] [%]	inhibition [5] [%]	inhibition [6] [%]	inhibition [7] [%]
CCCN(CCS(C)(=O)=O)Cc1ccc(-c2ccc3ncnc(Nc4ccc(OCc5cccc(F)c5)c(Cl)c4)c3c2)o1	-0.27	-3.12	0.98	3.72	4.95	4.3	6.74
COc1ccc(-c2cc(-c3c[nH]nc3-c3ccccn3)ccn2)cc1	0.07	-2.78	2.03	2.47	7.04	4.82	7.48
Cc1cccc(Nc2ncc(-c3ccccc3)o2)c1	-2.34	1.25	1.27	1.6	7.74	5.32	11.8
N#Cc1c(NC(=O)CN2CCOCC2)sc2c1CCCC2	-1.23	1.87	2.93	2.88	8.63	3.95	8.85
COC(=O)Nc1nc2ccc(Oc3ccc(NC(=O)Nc4cccc(Cl)c4)cc3)cc2[nH]1	5.38	-0.12	0.32	6.71	14.1	5	6.86
COc1ccc2c(-c3ccnc(Nc4cccc(OC(F)(F)F)c4)n3)cnn2n1	–	-3.64	2.91	5.25	14.5	8.08	39.3
CNC(=O)c1cc(-c2ccc(F)cc2)cc(-c2ccc(S(=O)(=O)N3CCCC3)cc2)c1N	-2.71	0.68	1.45	1.42	2.9	4.27	5.64
COc1cccc(-n2ncc3c(N/N=C/c4ccc(F)cc4)ncnc32)c1	–	-3.94	1.4	1.96	6.79	5.09	8.94
CC1=C(C(=O)Nc2cc(Cl)c3[nH]ncc3c2)C(c2ccc(C(F)(F)F)cc2)CC(=O)N1 (stereo not drawn)	-5.81	2.04	1.44	2.62	4.9	4.35	12.6
Cc1ccc2c(-c3ccnc(Nc4ccccc4)n3)c(-c3ccc(F)cc3)nn2n1	–	-2.94	1.87	3.22	7.93	3.36	7.63
Cc1cccc2c1NC(=O)/C2=N\Nc1ccc(S(N)(=O)=O)cc1	–	-0.09	1.25	2.99	7.1	2.75	10.2
Fc1ccc(-c2cc(-c3c[nH]nc3-c3ccccn3)ccn2)cc1	-1.83	2.71	1.76	2.24	5.28	3.03	4.92
CNC(=O)c1cncc(/C=C/c2ccccc2Cl)c1	-3.13	-1.64	0.01	3.2	4.57	1.78	6.07
CCNC(=O)O[C@H]1CN[C@H](C#Cc2cc3ncnc(Nc4ccc(OCc5cccc(F)c5)c(Cl)c4)c3s2)C1	–	-5.34	6.03	3.12	4.18	2.44	6.88
NS(=O)(=O)c1ccc(N/N=C2\C(=O)Nc3ccc4ncccc4c32)cc1	–	2.94	2.77	19.4	22.2	40.4	63.2
NS(=O)(=O)c1ccc(Nc2ncc(-c3ccccc3)o2)cc1	-4.28	-2.68	1.92	3.47	15	5.15	19.4
Cc1ccc(O)cc1Nc1ccnc2cc(-c3ccccn3)ccc12	–	-3.41	2.33	5.01	11.4	7.5	31.1

Compound	inhibition [1] [%]	inhibition [2] [%]	inhibition [3] [%]	inhibition [4] [%]	inhibition [5] [%]	inhibition [6] [%]	inhibition [7] [%]
COc1cccc(-c2c[nH]c3c(N/N=C/c4ccncc4)ncnc23)c1	–	-2.59	5.06	4.34	14	5.22	25.9
COC(=O)Nc1nc2ccc(S(=O)(=O)c3ccc(NC(=O)Nc4cc(C(F)(F)F)ccc4F)cc3)cc2[nH]1	-2.68	2.19	1.11	4.08	3.21	2.36	6.79
CNC(=O)c1cccc(C#Cc2cncnc2Nc2ccc(OCc3cccc(F)c3)c(Cl)c2)c1	-1.34	-3.89	0.26	0.02	3.48	-1.1	3.49
COc1cc(/C=N/Nc2ncnc3[nH]ncc23)ccc1O	6.28	-2.65	4.43	5.72	17.5	10	45.2
COc1ccc2[nH]c3c4[nH]c5ccc(OC)cc5c4c4c(c3c2c1)C(=O)NC4=O	-1.59	-1.07	4.52	20.8	24.3	61	63.2
Fc1cccc(COc2ccc(Nc3ncnc4sc(-c5ccco5)cc34)cc2Cl)c1	0.89	0.84	1.26	3.64	6.42	5.67	9.11
COc1cc(N2CCN(C(C)C)CC2)ccc1Nc1nc(Nc2ccc(F)cc2C(N)=O)c2cc[nH]c2n1	-2.24	0.7	1.94	84.9	94.8	85.4	62.5
O=S(=O)(CCNCc1ccc(-c2ccc3ncnc(Nc4ccc(OCc5cccc(F)c5)c(Cl)c4)c3c2)o1)c1ccccc1	1.37	2.14	2.63	4.97	4.53	6.27	9.28
N#Cc1c(NC(=O)c2ccc(F)cc2)sc2c1CCCC2	–	1.78	0.51	0.58	1.04	1.92	5.12
CC(=O)NCc1cccc(C#Cc2cncnc2Nc2ccc(OCc3cccc(F)c3)c(Cl)c2)c1	-4.04	2.92	0.5	0.41	7.51	2.36	7.6
Nc1nc(-c2ccc(F)cc2)c(-c2ccc3ncccc3n2)s1	-6.29	3.41	2.12	1.84	6.21	4.54	10.2
[O-][S+]1CCN(Cc2ccc(-c3ccc4ncnc(Nc5ccc(OCc6cccc(F)c6)c(Cl)c5)c4c3)o2)CC1	-3.13	1.66	1.66	3.74	3.96	6.35	11.4
CS(=O)(=O)CCNCc1ccc(-c2ccc3ncnc(Nc4ccc(OCc5ccccc5)c(C(F)(F)F)c4)c3c2)o1	0.04	0.72	1.09	2.22	4.18	4.54	5.03
c1cc(-c2cnn3nc(N4CCOCC4)ccc23)nc(NC2CC2)n1	–	-3.02	4.62	4.63	16.4	6.59	37.2
COc1cc2ncn(-c3cc(OCc4ccccc4C(F)(F)F)c(C(=O)N(C)C)s3)c2cc1OC	-3.66	2.2	-0.25	2.7	15.2	1.6	16.7
CCN(CC)S(=O)(=O)c1ccc(OC)c(Nc2ncc(-c3ccccc3)o2)c1	-0.65	0.75	0.8	2.62	5.16	1.76	9.32
Nc1nc(-c2cccc(Cl)c2)c(-c2ccc3ncccc3n2)s1	-0.32	3.86	2.05	3.53	7.21	6.96	9.35
